Structures are written as SMILES. Results filed as inconclusive are left out. Where a call stands in place of a potency, no number is given. The source made the active and inactive calls. The call rests on the fitted dose curve; in most records, active means well fitted inhibition curve with a large enough effect; inconclusive means small, poorly fitted or top-dose-only effect; inactive means no such curve, though single readings can be large or run the other way.
Potency means the concentration at half of the fitted maximal effect.

The experiment deals with Zika virus NS2B-NS3 protease (unlinked complex). Description: Primary screen GU Rhodamine qHTS for Zika virus inhibitors: Unlinked NS2B-NS3 protease assay (AID 1347159). Further: nearly all actives have a fitted effect of over 60% in size. The conditions noted are these: Recombinant ZIKV NS2B-NS3 protease, Rhodamine110 substrate fluorescence; series mostly up to 107 µM. The gist of the method: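 Enzyme 25 nM in Tris-HCl pH 8.0 + 0.01% Tween 20; compounds up to 114 microM, 15 min RT dark; + Rhod110 substrate 1.5 microM; read t0 and 15 min; delta fluorescence → % inhibition → 4-parameter Hill fit.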
As for `C=C1C[C@]23C[C@H]1CC[C@H]2[C@@]12CC[C@H](O)[C@@](C)(C(=O)O1)[C@H]2[C@@H]3C(=O)O`, the Potency result is “inactive”.

Consider `C/C=C1\[C@H](O[C@@H]2O[C@H](CO)[C@@H](O)[C@H](O)[C@H]2O)OC=C2C(=O)OCCc3ccc(O)c(c3)Oc3ccc(cc3)CCOC(=O)C[C@H]21`, for which the Potency entry is “inactive”. For `CC1(C)CCC2(C(=O)OC3OC(CO)C(O)C(O)C3O)CCC3(C)C(=CCC4C5(C)CCC(OC6OC(C(=O)O)C(OC7OC(CO)C(O)C(O)C7O)C(OC7OC(CO)C(O)C(O)C7O)C6O)C(C)(C)C5CCC43C)C2C1` (configuration not stated) the value was “inactive”; for `COc1c2cc(c(O)c1OC)-c1cc(ccc1O)CCC(O)CCCC2` (configuration not stated), “inactive”. For `C=CC(C)(O)C(O)CC1C(C)(O)C(O)C(O)C2C(C)(C)CCCC21C` (configuration not stated) the value was “inactive”; for `Cn1nnc(-c2ccc(-c3ccc(N4C[C@H](COP(=O)(O)O)OC4=O)cc3F)cn2)n1`, “inactive”.

As for `C/C(=C\C=C\C(C)C1CCC2(C)C3CCC4C(C)(C)C(=O)CCC45CC35CCC12C)C(=O)O` (configuration not stated), the Potency was 4.47 µM (active). As for `CC1CC(O)C2(OC1=O)OC1C(O)C3C4CCC5CC(OC6OC(CO)C(O)C(O)C6OC6OC(C)C(O)C(O)C6O)CCC5(C)C4CCC3(C)C1C2C` (configuration not stated), the entry is “inactive”; as for `Cc1cc(OCc2nc(-c3ccccc3Cl)cs2)ccc1OCC(=O)O`, 12.6 µM (active); as for `COc1ccc(-c2cnc(-c3cccc4c3-c3ccccc3C4=O)o2)cc1`, “inactive”.

As for `CC(C)c1cc(C(=O)N2CC[C@@H](NC(=O)C3CC3)C2)n[nH]1`, the Potency result is “inactive”. As for `CC1(C)CC[C@]2(C(=O)O)[C@H](O)C[C@]3(C)C(=CCC4[C@@]5(C)CC[C@H](O[C@@H]6O[C@H](CO[C@@H]7OC[C@H](O)[C@H](O)[C@H]7O[C@@H]7OC[C@@H](O)[C@H](O)[C@H]7O)[C@@H](O)[C@H](O)[C@H]6O[C@@H]6O[C@H](CO)[C@@H](O)[C@H](O)[C@H]6O)C(C)(C)C5CC[C@]43C)[C@@H]2C1` (some centres not stated), the entry is “inactive”.
